# Values without a mark were called inactive. The source made the active and inactive calls. Cut-off read from the data, not from the text of the source: active = inhibition above about 30%; inactive = the rest.
# System: transactivating tegument protein VP16 (Human herpesvirus 1), Gal4-VP16 luciferase reporter
# Test: VP16 transactivation inhibitors, counter-screen for SRC3 inhibitor project, cell-based, luminescence, high throughput (AID 588794)
# Conditions: mammalian cells, VP16-driven luciferase reporter luminescence; at 3.6 µM; active compounds read high
row,Structure (SMILES),inhibition
1,Nc1ccc(C(=O)N/N=C\c2cc(N=Nc3cccc4ccccc34)ccc2O)cc1,17.7%
2,COc1ccc(-c2csc(NC(=O)c3ccccc3NS(=O)(=O)c3ccc(F)c(F)c3)n2)cc1,71.4% (active)
3,COc1ccc(/C=N/NC(=S)Nc2ccccc2[N+](=O)[O-])cc1O,-47%
4,CCn1nc([N+](=O)[O-])c(C(C#N)c2nc3cc(C(F)(F)F)ccc3s2)c(Cl)c1=O (stereo not given),12.3%
5,COc1ccc(O)c(/C=N/NC(=S)Nc2cccc(S(=O)(=O)N(C)C)c2)c1,26.2%
6,Nc1ccc2c(c1)C(=O)C(=O)c1ccccc1-2,95.3% (active)
7,COc1cccc(/C=N/Nc2ccc([N+](=O)[O-])cn2)c1O,10.2%
8,CCN1/C(=C/C=C/c2oc3ccc(-c4ccccc4)cc3[n+]2CC)Oc2ccc(-c3ccccc3)cc21,95.4% (active)
9,O=C1C(Nc2ccccc2)=C/C(=N/S(=O)(=O)c2cccs2)c2ccccc21,59.4% (active)
10,COc1ccc(S(=O)(=O)/N=C2\C=C(Nc3ccc(O)cc3)C(=O)c3ccccc32)cc1,92.8% (active)
11,CCC(=O)Nc1nc(C)c(-c2csc(Nc3cccc(O)c3)n2)s1,47.6% (active)
12,Cc1cc(C)nc(SCc2ccc(C(=O)N/N=C/c3cccc(O)c3O)cc2)n1,38.9% (active)
13,Cc1ccc(C(C)C)c(OCc2ccc(C(=O)N/N=C/c3ccc(O)cc3O)cc2)c1,78.3% (active)
14,O=c1c2ccccc2nc(N/N=C/c2c(O)ccc3ccccc23)n1O,78.8% (active)
15,Cc1cc([N+](=O)[O-])ccc1-c1ccc(C2Nc3ccccc3C(=O)N2O)o1 (stereo not given),1.31%
16,Cc1ccc(C(C)C)c(OCc2ccc(C(=O)N/N=C/c3cccc(O)c3O)cc2)c1,32.4% (active)
17,Cn1nc(-c2ccccn2)nc2c(=O)n(C)c(=O)nc1-2,62% (active)
18,COc1cccc2c1C(=O)c1c(O)c3c(c(O)c1C2=O)C[C@@](O)(C(=O)CO)C[C@@H]3O[C@H]1C[C@H](N)[C@H](O)[C@H](C)O1,87.7% (active)
19,CCN(CC)S(=O)(=O)c1ccc(N/N=C/c2ccc(O)cc2O)nc1,67.3% (active)
20,COC(=O)c1cc(C)nc2c1C(=O)C(=O)C=C2N1CCOCC1,54.7% (active)
21,N#C/C(=N\Nc1cccc([N+](=O)[O-])c1)C(=O)c1ccc(Br)cc1,26.8%
22,COc1ccc(OC)c2[nH]c(C(=O)N/N=C/c3ccccc3O)cc12,39.2% (active)
23,Brc1ccc(N/N=C(/N=Nc2nn[nH]n2)c2ccccc2)cc1,80.2% (active)
24,Oc1ccccc1N=Nc1nc(-c2ccccc2)c(-c2ccccc2)[nH]1,76.4% (active)
25,COc1cccc(N2CCN(c3ncnc4c3[nH]c3ccc(F)cc34)CC2C)c1 (stereo not given),93.4% (active)

# From PubChem BioAssay
